Drawing on PubChem BioAssay AID489028 (Sanford-Burnham Center for Chemical Genomics, 2010), this text covers inhibition for 85 molecules.

About 5,600 (56%) of roughly 10,000 compounds were called active. The set was probably picked from earlier hits. The list is a sample of the results. Unmarked numbers belong to inactive results. Rule as the data show it: active = inhibition above about 40%; inactive = the rest.

In this assay the target is Protein Mdm4 (Homo sapiens) + E3 ubiquitin-protein ligase Mdm2 (Homo sapiens) (UniProt O15151+Q00987). The experiment in a line: Mdm2-MdmX complex disruptors, retested hits, confirmation, luminescence, single concentration (AID 489028). The settings on record: Mdm2-MdmX binding, luminescent assay; at 8 µM; active compounds read high.
Chain of Protein Mdm4 (Homo sapiens) + E3 ubiquitin-protein ligase Mdm2 (Homo sapiens) (O15151 whole entry, looked up): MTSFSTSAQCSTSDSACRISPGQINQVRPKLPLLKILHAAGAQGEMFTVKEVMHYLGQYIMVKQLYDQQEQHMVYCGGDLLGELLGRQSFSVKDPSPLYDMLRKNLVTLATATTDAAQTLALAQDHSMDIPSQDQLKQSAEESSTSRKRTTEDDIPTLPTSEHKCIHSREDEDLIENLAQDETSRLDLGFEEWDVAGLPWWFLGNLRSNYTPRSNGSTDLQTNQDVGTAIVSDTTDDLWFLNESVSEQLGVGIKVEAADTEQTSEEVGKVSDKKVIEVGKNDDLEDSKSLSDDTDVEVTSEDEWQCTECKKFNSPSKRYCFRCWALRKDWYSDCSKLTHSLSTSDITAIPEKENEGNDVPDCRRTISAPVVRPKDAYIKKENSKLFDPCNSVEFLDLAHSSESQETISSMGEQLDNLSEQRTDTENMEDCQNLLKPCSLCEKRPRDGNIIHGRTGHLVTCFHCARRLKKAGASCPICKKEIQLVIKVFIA
Chain of Protein Mdm4 (Homo sapiens) + E3 ubiquitin-protein ligase Mdm2 (Homo sapiens) (Q00987 whole entry, looked up): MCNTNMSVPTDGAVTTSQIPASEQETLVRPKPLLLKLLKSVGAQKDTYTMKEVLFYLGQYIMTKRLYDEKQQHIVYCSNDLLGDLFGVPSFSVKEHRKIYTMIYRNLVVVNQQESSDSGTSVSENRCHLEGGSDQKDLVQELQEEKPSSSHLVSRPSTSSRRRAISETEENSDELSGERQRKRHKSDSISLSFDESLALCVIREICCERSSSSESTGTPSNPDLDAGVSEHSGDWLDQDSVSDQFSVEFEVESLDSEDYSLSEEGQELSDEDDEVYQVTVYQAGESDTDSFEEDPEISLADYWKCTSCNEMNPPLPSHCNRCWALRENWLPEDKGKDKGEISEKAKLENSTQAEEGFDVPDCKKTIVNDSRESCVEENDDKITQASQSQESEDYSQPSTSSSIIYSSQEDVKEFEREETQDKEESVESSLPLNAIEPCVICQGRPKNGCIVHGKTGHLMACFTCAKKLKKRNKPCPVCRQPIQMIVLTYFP
Regarding `CCN1CCN(CCNC(=O)c2ccc(/C=C3/Sc4ccccc4N(Cc4cccc(C)c4)C3=O)cc2)CC1`, the inhibition was 81.8% (active).
As for `COc1cc([N+](=O)[O-])ccc1NC(=O)COC(=O)CCOc1ccc(C)cc1`, the figure is 21.9%; as for `COc1cc(/C=C2\Oc3ccc(C#Cc4ccc(O)cc4)cc3C2=O)cc(OC)c1`, 33.2%.
Turning to `CCOC(=O)/C(=C\c1ccc([N+](=O)[O-])cc1)C(=O)c1cc(C(C)=O)c(Nc2ccccc2)s1`, the inhibition is 99.6% (active).
As for `COc1ccccc1N(CC(=O)N/N=C(\C)c1ccccc1O)S(=O)(=O)c1ccc(C)cc1`, the inhibition was 60.6% (active).
`COc1ccc(CN(C)C(=O)c2cc(-c3ccc(C)cc3C)nc3ccccc23)c(OC)c1OC`: the inhibition was 60.2% (active).
Turning to `Cc1ccc2nc(-c3ccncc3)cc(C(=O)Nc3ccc4c(c3)OCCO4)c2c1`, the inhibition is 57% (active).
On to `CC(=O)/C(=N\Nc1ccc(Cl)cc1Cl)Sc1cccc2cccnc12`, for which the inhibition is 63% (active).
For the molecule `O=C(Nc1cccc(C(F)(F)F)c1)c1ccc(N2CCNCC2)c([N+](=O)[O-])c1`, the inhibition was 8.6%.
As for `COc1ccc(C(=O)O/N=C(\N)Cc2ccc(Cl)cc2Cl)cc1OC`, the inhibition is 97.6% (active).
As for `O=C1N/C(=C/c2cccn2-c2ccccc2)C(=O)N1c1cccc(Cl)c1`, the inhibition was 59.4% (active).
As for `COc1ccc(/C=C/C(=O)c2ccc(NS(=O)(=O)c3ccc(C)cc3)cc2)cc1O`, the figure is 38.9%; as for `Oc1ccccc1N1CCN(c2ncnc3sc(-c4ccccc4)cc23)CC1`, 58% (active).
`COc1ccc(C(=O)NC(=S)NNC(=O)CCc2ccccc2)cc1`: the inhibition was 4.55%.
For `Cc1c(CN2CCC(CO)(CCOc3ccccc3)CC2)[nH]c2ccc(Cl)cc12`, the inhibition was 75.5% (active).
For the molecule `Cc1nc2ccccc2nc1N/N=C/c1ccc(O)cc1O`, the inhibition is 61.6% (active).
On to `CN1CCN(CCCNC(=O)c2ccc(/C=C3\Oc4ccccc4N(Cc4ccc(Cl)cc4)C3=O)cc2)CC1`, for which the inhibition was 55% (active).
For the molecule `O=C1Nc2cc(C(=O)N3CCC(N4CCCCC4)CC3)ccc2S/C1=C\c1ccccc1`, the inhibition was 27.8%.
In the case of `O=C1/C(=C/c2ccc(F)cc2)SC(=S)N1CCCC(=O)N1CCCCC1CCO` (stereo not given), the inhibition was 49.8% (active).
Turning to `Cn1cc(/C=C/c2nc3ccccc3c(=O)n2-c2cccc([N+](=O)[O-])c2)c2ccccc21`, the inhibition is 40.4% (active).
Take `FC(F)(F)c1nnc2c3ccccc3c(Cl)nn12`: the inhibition was 47% (active).
Regarding `CC(C)c1ccccc1OCC(O)CN(CC(O)COc1cccc2ccccc12)C(C)C` (stereo not given), the inhibition is 29.8%.
Turning to `CCOc1cc(NC(=O)c2ccco2)c(OCC)cc1NC(=O)COc1ccccc1`, the inhibition is 25.9%.
With `COc1ccc(CCn2c(=N)c(C(=O)NCC3CCCO3)cc3c(=O)n4cccc(C)c4nc32)cc1OC` (stereo not given), the inhibition is 48.1% (active).
For `CCc1nc(C)cn1S(=O)(=O)c1cc([N+](=O)[O-])ccc1Cl`, the inhibition was 50.9% (active).
As for `CC(C)(C)OC(=O)N1CCC(NC(=O)c2[nH]cnc2C(=O)N[C@@H](Cc2ccccc2)C(=O)OCc2ccccc2)CC1`, the inhibition is -8%.
For the molecule `Cc1ccsc1C(=O)OCC(=O)c1cc(C)n(CC2CCCO2)c1C` (stereo not given), the inhibition was 94.5% (active).
As for `COc1cccc2sc(N(CCCN(C)C)C(=O)C(c3ccccc3)c3ccccc3)nc12`, the inhibition was 86.2% (active).
As to `Oc1c(CN2CCN(c3ccc(F)cc3)CC2)cc(Cl)c2cccnc12`, the inhibition is 85.5% (active).
Take `N#CCC(=O)N/N=C/c1cn(Cc2ccc3ccccc3c2)c2ccccc12`: the inhibition is 23.6%.
As for `Cc1cccc(Nc2nc3c(S(=O)(=O)c4ccccc4)nnn3c3ccccc23)c1C`, the figure is 48.2% (active).
In the case of `CCCCNC(=O)C(C)N(CCN(C)C)C(=O)CCCCCN1C(=O)NC(c2ccc(Cl)cc2)C(C(=O)OCc2ccccc2)=C1C` (stereo not given), the inhibition is 49.5% (active).
As for `CCOC(=O)c1c(-c2ccc(C)cc2C)csc1NC(=O)CSc1nnnn1C`, the figure is 51% (active); as for `C=CCN(CC=C)S(=O)(=O)c1ccc(C(=O)Nc2sc3c(c2C(N)=O)CCCCC3)cc1`, 10.8%.
For `CCN1/C(=C\c2ccc3ccccc3[n+]2CC)Sc2cc(C)ccc21`, the inhibition was 78.1% (active).
As for `CN(C)CCCN(C(=O)c1ccc(S(=O)(=O)N2CCCCCC2)cc1)c1nc2cc3c(cc2s1)OCCO3`, the figure is 29.6%; as for `N/C(=N\OC(=O)c1ccc2c(c1)OCO2)c1ccc(Br)cc1`, 40.2% (active).
As for `CCN1CCN(c2ccc(S(=O)(=O)N3CCCCC3)cc2NC(=O)Cc2c(Cl)cccc2Cl)CC1`, the figure is 30.6%; as for `COc1ccc(Nc2oc(-c3ccccc3Cl)nc2C#N)cc1`, 42.7% (active); as for `COc1ccc(OC)c(NC(=O)c2sc3nc(C)cc(C)c3c2N)c1`, 15.5%.
With `CCCC(=O)Nc1nc2ccc(NC(=O)c3cccnc3)cc2s1`, the inhibition was 48.4% (active).
As for `Cc1ccc2occ(/C=N/NC(=O)c3ccccc3C)c(=O)c2c1`, the figure is 65.8% (active).
Consider `CC(C)=CC(=O)Nc1nnc(-c2ccc(F)cc2)s1`, for which the inhibition is -17.9%.
As for `CCOC(=O)N1CCN(C(=O)c2ccc(S(=O)(=O)c3ccc(C)cc3)c(NC(C)=O)c2)CC1`, the inhibition is 8.65%.
Regarding `COc1ccc2nc(Nc3nc4ccc(NC(C)=O)cc4s3)sc2c1`, the inhibition was 35.2%.
For the molecule `CCCCCCc1cc2cc(-c3nnc(-c4ccccc4)o3)c(=O)oc2cc1O`, the inhibition was 0.95%.
For `COc1ccc(CN2CN(C(C)C)CSC2=S)cc1`, the inhibition is -10.1%.
In the case of `Cc1ccc(OCCOCCOc2ccc(Br)cc2/C=N\NC(=O)c2ccncc2)cc1`, the inhibition was 68% (active).
Take `COc1ccc(Nc2ncnc3ccc(Br)cc23)c(OC)c1`: the inhibition was 74% (active).
With `CCCCC(O)(CCCC)C(=O)NN(C(=O)CCl)c1ccccc1`, the inhibition is 57.1% (active).
On to `Cc1ccc(NC(=S)NC(NC(=O)Cc2cccc3ccccc23)C(Cl)(Cl)Cl)cc1` (stereo not given), for which the inhibition is 11.2%.
With `CCOC(=O)c1cc(NC(=O)c2ccc(Cl)cc2)c(=O)oc1-c1ccccc1`, the inhibition was 35.2%.
As for `Cn1cc([N+](=O)[O-])c(C(=O)Nc2cnn(Cc3ccc(F)cc3)c2)n1`, the figure is 57.5% (active).
With `CC1=CC(C)(C)Nc2ccc(OC(=O)CN3C(=O)C4CCCCC4C3=O)cc21` (stereo not given), the inhibition is 9.75%.
As for `N#Cc1ccc(C(=O)Nc2cccc3cccnc23)c(F)c1`, the inhibition was 1.3%.
As to `CN(C)CCCn1c(=O)n(Cc2ccccc2)c(=O)c2c3c(sc21)CCCCC3`, the inhibition is 37.5%.
As for `COc1ccc(-c2nc3cc(C)ccn3c2NC2CCCCC2)cc1SC1CCCCC1`, the figure is 19.9%.
On to `C/C(=N\N=C(N)N)c1ccc(Cl)cc1`, for which the inhibition is 23%.
In the case of `CN(c1ccccc1)S(=O)(=O)c1cc(C(=O)N2CCN(c3ncccn3)CC2)ccc1Cl`, the inhibition is 50.1% (active).
As for `COc1ccc(NC(=O)/C(Cl)=C(/Cl)S(=O)Cc2ccc(C)cc2)cn1` (stereo not given), the figure is 99.5% (active); as for `Nc1cccc(-c2cc(-c3ccccc3)nc(-c3cccc(N)c3)n2)c1`, 9.85%; as for `O=c1oc2ccccc2cc1-c1cn(-c2ccccc2)c(=S)[nH]1`, 96.2% (active).
As for `Cc1ccc(C(=O)N/C(=C/c2ccc(-c3cccc([N+](=O)[O-])c3)o2)C(=O)NCCCN(C)C)cc1`, the figure is 49.5% (active).
Take `COc1cc2[nH]c(=S)n(Cc3ccc(F)cc3)c(=O)c2cc1OC`: the inhibition was 15.8%.
Consider `O=C(NC(Nc1nc2ccc([N+](=O)[O-])cc2s1)(C(F)(F)F)C(F)(F)F)c1ccccc1`, for which the inhibition is 98.5% (active).
In the case of `O=C(Nc1ccc(-c2csc(Nc3cccc(C(F)(F)F)c3)n2)cc1)c1cccc(C(F)(F)F)c1`, the inhibition is -10.4%.
For the molecule `COc1cc(NC(=O)c2[nH]cnc2C(N)=O)cc(C(=O)Nc2cccc(C(F)(F)F)c2)c1`, the inhibition was 63.5% (active).
As for `CCc1ccc(-c2cc3c(=O)n(CC(=O)NCCCN4CCN(Cc5ccccc5)CC4)nc(C)n3n2)cc1`, the figure is 55.5% (active); as for `O=c1[nH]c(CCl)nc2cc(-c3ccc(Cl)cc3)sc12`, 7.45%.
With `O=C(Cc1ccc(Cl)c(Cl)c1)Nc1ccc(SC(F)F)cc1`, the inhibition is -2.4%.
As for `N=c1n(CCc2ccccc2)c2ccccc2n1Cc1ccccc1F`, the figure is 52.5% (active).
As for `CC1CN(C(=O)CCC(=O)NCCCN2CCC(Cc3ccccc3)CC2)c2cc(Cl)ccc2O1` (stereo not given), the figure is 56.8% (active).
On to `Cc1cc(C(=O)CCl)c(C)n1CC1COc2ccccc2O1` (stereo not given), for which the inhibition was 15.6%.
For `COc1ccc(/C=C2\SC(=S)N(CCC(=O)Nc3ccccn3)C2=O)cc1OC`, the inhibition was 54.1% (active).
For `COc1cc(/C=N/NC(=O)Nc2ccccc2)ccc1OCCOc1ccccc1C`, the inhibition is 72.8% (active).
As for `CSc1nnc(NC(=O)c2nc(S(=O)(=O)Cc3ccc(C)cc3)ncc2Cl)s1`, the figure is 99% (active); as for `C[C@@H](NC(=O)OC(C)(C)C)c1nnc(S(=O)(=O)Cc2ccccc2)o1`, 54% (active).
`O=S(=O)([N-]c1nc2ccccc2nc1-[n+]1ccc(Cc2ccccc2)cc1)c1ccc(Br)s1`: the inhibition was 60% (active).
As for `O=C(CCCN1C(=O)/C(=C\c2ccco2)SC1=S)Nc1cccc2ccccc12`, the figure is 94.5% (active); as for `CCOC(=O)C1=C(NC(=S)NC(=O)c2ccccc2)c2ccccc2CC1(C)C`, 28.8%; as for `Nc1nonc1-c1nc2ccccc2n1Cc1ccc(F)cc1`, 63.5% (active).
Turning to `CC1(C)CC(N2CCN(C(c3ccccc3)c3ccccc3)CC2)=CC(=[N+]2CCCCC2)C1`, the inhibition is 89.8% (active).
On to `O=C(CSc1cccc2cccnc12)N/N=C/c1cccnc1`, for which the inhibition was 45% (active).
As for `COc1ccc(C(=O)/C=C/c2cccnc2)c(OC)c1`, the inhibition is -4.6%.
With `Cc1noc(C)c1-c1ccc2ncnc(NC(C)c3ccco3)c2c1` (stereo not given), the inhibition is 46.5% (active).

A word on the inhibition: it is the relative decrease from the control value, in per cent.
